# Results published in PubChem BioAssay (NCI).
# About 83,000 compounds went through this panel and 20% of them were active in at least one assay; those are over-represented in the sample as a whole.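 Testing used 96-well plates and a 48-hour single-concentration exposure. Example: -40 means 40% of the starting cells died.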 Activity calls are given as the source filed them. The calls were made as follows: active = growth percent below 10; inactive = the rest.
# Test system: RXF 393 renal
# Assay: NCI-60 one-dose screen, 48 h (100 = growth as untreated, 0 = no growth, -100 = all killed)
# Details: 10 µM unless noted
row,Compound,growth
1,COc1ccc(/C(=C\c2cc(OC)c(OC)c(OC)c2)C(=O)N2CCNCC2)cc1,99.2% (inactive)
2,O=c1c2sc3ncc(Cl)cc3c2nnn1-c1cccc(Cl)c1,96.2% (inactive)
3,F,23.9% [6.87 mM] (inactive)
4,CC1=C(C(=O)Nc2ccc(F)cc2)C(c2ccc(C)cc2)C2=C(CC(C)(C)CC2=O)N1 (stereo unspecified),92.1% (inactive)
5,CC[C@H](Nc1nc(N)nc(C2CC2)c1C#N)c1nc2cccc(NCc3ccc(C(=O)NO)cc3)c2c(=O)n1-c1ccccc1,-15.2% (active)
6,CC(C)N1CCN(c2ccncc2S(=O)(=O)N2CCN(C)CC2)CC1,107% (inactive)
7,c1ccc(C(CC2=NCCCN2)c2ccccc2)cc1,113% (inactive)
8,Clc1ccc2c(c1)-c1ccccc1C1=NCCN12,2.19% (active)
9,O=C(C=P(c1ccccc1)(c1ccccc1)c1ccccc1)CCl,-71.1% (active)
10,COc1cc(/C=C/C(=O)c2ccc(NC(=O)CSc3nnc(-c4ccc(Cl)cc4)n3-c3ccccc3)cc2)cc(OC)c1OC,55.5% (inactive)
11,OC(c1cc2cc(Cl)ccc2c2cc(C(F)(F)F)ccc12)C1CCCCN1 (stereo unspecified),-95.4% (active)
12,Clc1cc(Br)ccc1-c1ccc(CNCC2CCNCC2)o1,64.8% (inactive)
13,CN1CCN(Cc2ccc(NC(=O)c3cncc(C#Cc4ncc5cnccn45)c3)cc2C(F)(F)F)CC1,51.1% (inactive)
14,CC1=C(C(=O)Nc2ccc(F)cc2)C(c2ccc(Cl)cc2)C2=C(CC(C)(C)CC2=O)N1 (stereo unspecified),96.4% (inactive)
15,CCOC(=O)c1ccc(N(CCC(=O)O)C(C)=O)cc1,106% (inactive)
16,O=c1[nH]c2cc(Cl)c(Cl)cc2o1,135% (inactive)
17,CC(COC(=O)c1ccccc1)N1CC2CCC(C1)O2 (stereo unspecified),106% (inactive)
18,CC[C@H](Nc1nc(C)nc(N)c1C#N)c1nc2cccc(NCc3ccc(C(=O)NO)cc3)c2c(=O)n1-c1ccccc1,-27.2% (active)
19,Cc1cc(NC(=O)C2c3ccccc3C(=O)N(CC(C)C)C2c2cccs2)no1 (stereo unspecified),-88.3% (active)

row,Compound,growth
1,Clc1ccc2c(c1)-n1cccc1C(c1ccc3ccccc3c1)=NC2,96.1% (inactive)
2,CCC1CCc2nc3sc(C(=O)Nc4cccc(F)c4)c(N)c3cc2C1 (stereo unspecified),65.8% (inactive)
3,CCn1c(CN2CCN(Cc3ccccc3)CC2)nc2cc(NC(=O)c3cccs3)ccc21,-92.4% (active)
4,CCN(CC)CCCNc1cccc2c(C)cc(OC)nc12,93.9% (inactive)
5,COc1ccc(-c2cn(-c3cccc(C(=O)/C=C/c4ccc(O)c(OC)c4)c3)c(=O)[nH]2)cc1,-60.9% (active)
6,COc1ccc(/C=c2\c(=O)n(-c3ccccc3)c3nn4c(n23)=NNC42CCCCC2)cc1,110% (inactive)
7,CCNC(=S)N(Cc1ccccc1)Cc1ccccc1,126% (inactive)
8,CCCCCCCCCCCCCCCc1cc(O)ccc1[N+](=O)[O-],95% (inactive)
9,COC1=CC(c2ccc[nH]2)=N/C1=C\c1[nH]c(C)c(C(=O)CCCCCCCCC(=O)O[C@H]2CC[C@H]3C4CCc5cc(O)ccc5C4CC[C@]23C)c1C (stereo partly specified),52.5% (inactive)
10,CCc1oc2ccccc2c1C(=O)c1cc(I)c(O)c(I)c1,45.3% (inactive)
11,Cc1ccc(N=CNN=C(N)N)cc1,110% (inactive)
12,CCCCN(CCCC)CCCN=c1nc2c(c(N)n1-c1ccccc1)c(=S)n(-c1ccccc1)c(=S)n2-c1ccccc1,-67.7% (active)
13,[Ag].[Ag].[NH-]S(=O)(=O)c1ccc(N=Nc2cc(N=Nc3ccc(S([NH-])(=O)=O)cc3)c3c(NC(=O)C(Cl)Cl)cccc3c2OC(=O)C(Cl)Cl)cc1.[c-]1nccs1.[c-]1nccs1,71.5% (inactive)
14,COc1cc(NCCCCC(C)N)c2nccc(C)c2c1 (stereo unspecified),89.8% (inactive)
15,COC(=O)C(C)NC1=C(Cl)C(=O)C(NC(C)C(=O)OC)=C(Cl)C1=O (stereo unspecified),101% (inactive)
16,COc1cc2nccc(Oc3ccc(NC(=O)C4(C(=O)Nc5ccc(F)cc5)CC4)cc3)c2cc1OC(=O)c1ccc(N)cc1,-10.4% (active)
17,O=C(NO)c1ccc(NCc2csc3ccccc23)cc1,71.2% (inactive)
18,COc1ccc2[nH]c(O)c(/C=c3/ccc4c(c3)N=C(c3ccc(F)cc3)N=4)c2c1,11.5% (inactive)
19,CCN(CC)CCCC(C)N/C(c1cccc(OC)c1)=c1\c(=O)[nH]n(-c2c3ccccc3nc3ccccc23)c(=O)\c1=C(/NC(C)CCCN(CC)CC)c1cccc(OC)c1 (stereo unspecified),-78.3% (active)

# Test system: SF-268 CNS
# Assay: as above
# Details: 10 µM unless noted
row,Compound,growth
1,COc1ccc(/C(=C\c2cc(OC)c(OC)c(OC)c2)C(=O)N2CCNCC2)cc1,103% (inactive)
2,O=c1c2sc3ncc(Cl)cc3c2nnn1-c1cccc(Cl)c1,66.1% (inactive)
3,F,40.9% [6.87 mM] (inactive)
4,CC1=C(C(=O)Nc2ccc(F)cc2)C(c2ccc(C)cc2)C2=C(CC(C)(C)CC2=O)N1 (stereo unspecified),88% (inactive)
5,CC[C@H](Nc1nc(N)nc(C2CC2)c1C#N)c1nc2cccc(NCc3ccc(C(=O)NO)cc3)c2c(=O)n1-c1ccccc1,4.22% (active)
6,CC(C)N1CCN(c2ccncc2S(=O)(=O)N2CCN(C)CC2)CC1,107% (inactive)
7,c1ccc(C(CC2=NCCCN2)c2ccccc2)cc1,100% (inactive)
8,Clc1ccc2c(c1)-c1ccccc1C1=NCCN12,41.1% (inactive)
9,O=C(C=P(c1ccccc1)(c1ccccc1)c1ccccc1)CCl,-12.2% (active)
10,COc1cc(/C=C/C(=O)c2ccc(NC(=O)CSc3nnc(-c4ccc(Cl)cc4)n3-c3ccccc3)cc2)cc(OC)c1OC,77.6% (inactive)
11,OC(c1cc2cc(Cl)ccc2c2cc(C(F)(F)F)ccc12)C1CCCCN1 (stereo unspecified),-90.1% (active)
12,Clc1cc(Br)ccc1-c1ccc(CNCC2CCNCC2)o1,45% (inactive)
13,CN1CCN(Cc2ccc(NC(=O)c3cncc(C#Cc4ncc5cnccn45)c3)cc2C(F)(F)F)CC1,56.4% (inactive)
14,CC1=C(C(=O)Nc2ccc(F)cc2)C(c2ccc(Cl)cc2)C2=C(CC(C)(C)CC2=O)N1 (stereo unspecified),86.3% (inactive)
15,CCOC(=O)c1ccc(N(CCC(=O)O)C(C)=O)cc1,119% (inactive)
16,O=c1[nH]c2cc(Cl)c(Cl)cc2o1,103% (inactive)
17,CC(COC(=O)c1ccccc1)N1CC2CCC(C1)O2 (stereo unspecified),106% (inactive)
18,CC[C@H](Nc1nc(C)nc(N)c1C#N)c1nc2cccc(NCc3ccc(C(=O)NO)cc3)c2c(=O)n1-c1ccccc1,12.3% (inactive)
19,Cc1cc(NC(=O)C2c3ccccc3C(=O)N(CC(C)C)C2c2cccs2)no1 (stereo unspecified),27.8% (inactive)

row,Compound,growth
1,Clc1ccc2c(c1)-n1cccc1C(c1ccc3ccccc3c1)=NC2,109% (inactive)
2,CCC1CCc2nc3sc(C(=O)Nc4cccc(F)c4)c(N)c3cc2C1 (stereo unspecified),68.2% (inactive)
3,CCn1c(CN2CCN(Cc3ccccc3)CC2)nc2cc(NC(=O)c3cccs3)ccc21,-88.3% (active)
4,CCN(CC)CCCNc1cccc2c(C)cc(OC)nc12,104% (inactive)
5,COc1ccc(-c2cn(-c3cccc(C(=O)/C=C/c4ccc(O)c(OC)c4)c3)c(=O)[nH]2)cc1,19.1% (inactive)
6,COc1ccc(/C=c2\c(=O)n(-c3ccccc3)c3nn4c(n23)=NNC42CCCCC2)cc1,92% (inactive)
7,CCNC(=S)N(Cc1ccccc1)Cc1ccccc1,116% (inactive)
8,CCCCCCCCCCCCCCCc1cc(O)ccc1[N+](=O)[O-],91.6% (inactive)
9,COC1=CC(c2ccc[nH]2)=N/C1=C\c1[nH]c(C)c(C(=O)CCCCCCCCC(=O)O[C@H]2CC[C@H]3C4CCc5cc(O)ccc5C4CC[C@]23C)c1C (stereo partly specified),38.7% (inactive)
10,CCc1oc2ccccc2c1C(=O)c1cc(I)c(O)c(I)c1,53.1% (inactive)
11,Cc1ccc(N=CNN=C(N)N)cc1,105% (inactive)
12,CCCCN(CCCC)CCCN=c1nc2c(c(N)n1-c1ccccc1)c(=S)n(-c1ccccc1)c(=S)n2-c1ccccc1,-94% (active)
13,[Ag].[Ag].[NH-]S(=O)(=O)c1ccc(N=Nc2cc(N=Nc3ccc(S([NH-])(=O)=O)cc3)c3c(NC(=O)C(Cl)Cl)cccc3c2OC(=O)C(Cl)Cl)cc1.[c-]1nccs1.[c-]1nccs1,78.6% (inactive)
14,COc1cc(NCCCCC(C)N)c2nccc(C)c2c1 (stereo unspecified),100% (inactive)
15,COC(=O)C(C)NC1=C(Cl)C(=O)C(NC(C)C(=O)OC)=C(Cl)C1=O (stereo unspecified),102% (inactive)
16,COc1cc2nccc(Oc3ccc(NC(=O)C4(C(=O)Nc5ccc(F)cc5)CC4)cc3)c2cc1OC(=O)c1ccc(N)cc1,29.4% (inactive)
17,O=C(NO)c1ccc(NCc2csc3ccccc23)cc1,68.8% (inactive)
18,COc1ccc2[nH]c(O)c(/C=c3/ccc4c(c3)N=C(c3ccc(F)cc3)N=4)c2c1,83.2% (inactive)
19,CCN(CC)CCCC(C)N/C(c1cccc(OC)c1)=c1\c(=O)[nH]n(-c2c3ccccc3nc3ccccc23)c(=O)\c1=C(/NC(C)CCCN(CC)CC)c1cccc(OC)c1 (stereo unspecified),-48.8% (active)
